Assay results published in PubChem BioAssay (NCATS).
Several values for one entry are separate records, joined by “and”; a condition that tells them apart may be missing. Equal values may be shown once. Results filed as inconclusive are left out. Activity calls are given as the source filed them. The call rests on the fitted dose curve; in most records, active means well fitted inhibition curve with a large enough effect; inconclusive means small, poorly fitted or top-dose-only effect; inactive means flat fitted curve, though single readings scatter.

How the values were obtained:
[1] = Drug repurposing screens with cells derived from glioblastoma tumor samples (AID 1345199); conditions: GBM patient neurospheres viability, ATP luminescence, 48 h; further: nearly all actives have a fitted effect of over 40% in size
How it was run: (§1)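 Primary testing used CD133+ neurospheres from four GBM patients, seven concentrations, 48 h exposure and ATP-based viability; confirmation added three slower-growing patient lines.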

astro = control astrocytes; assay: as above; conditions: viability, ATP luminescence, 48 h; series mostly up to 45.9 µM
How it was run: as §1

[2] = at 45.9 µM (top of the series), tumour line B
[3] = at 45.9 µM (top of the series), tumour line D
[4] = at 46 µM (top of the series), tumour line A
[5] = at 46.1 µM (top of the series), tumour line C
[6] = at 20 µM (top of the series), tumour line C
[7] = at 21.2 µM (top of the series), tumour line B
[8] = at 21.2 µM (top of the series), tumour line D
[9] = at 21.3 µM (top of the series), tumour line A
On the % scale 0 is the no-effect control and ±100 the full control effect; potency means the concentration at half of the fitted maximal effect.

CC1(C)CO[C@@H](CC(=O)O)CN1
inactive: activity, negative = cell killing [1, 2] -8.88% | activity, negative = cell killing [1, 3] -5.5% | activity, negative = cell killing [1, 4] -28.2% | activity, negative = cell killing [1, 5] -15.1% | Potency (astro)

CC(C)(C)C(=O)C(Oc1ccc(Cl)cc1)n1ccnc1 (stereo not given)
inactive: activity, negative = cell killing [1, 2] -7.03% | activity, negative = cell killing [1, 3] -26.6% | activity, negative = cell killing [1, 5] -0.0869% | Potency (astro)
active: Potency ([1]; tumour line A) 12.6 µM

NC1CCN(c2cccc(Cl)n2)CC1
inactive: activity, negative = cell killing [1, 2] -8.95% | activity, negative = cell killing [1, 3] 3.86% | activity, negative = cell killing [1, 5] -16% | Potency (astro)
active: Potency ([1]; tumour line A) 11.2 µM

C[C@H](N)[C@H](O)c1cccc(O)c1
inactive: activity, negative = cell killing [1, 6] -4.02% | activity, negative = cell killing [1, 7] -13% | activity, negative = cell killing [1, 8] -3.31% | activity, negative = cell killing [1, 9] -12.7% | Potency (astro)

CC1CC(OC(=O)C(O)c2ccccc2)CC(C)(C)N1C (stereo not given)
inactive: activity, negative = cell killing [1, 6] 14.2% | activity, negative = cell killing [1, 7] 1.64% | activity, negative = cell killing [1, 8] -6.11% | activity, negative = cell killing [1, 2] -1.01% | activity, negative = cell killing [1, 3] 1.15% | activity, negative = cell killing [1, 4] -25.8% | activity, negative = cell killing [1, 5] -11% | Potency (astro)

CNCCC(Oc1ccc(C(F)(F)F)cc1)c1ccccc1 (stereo not given)
active: Potency ([1]; tumour line A) 3.55 µM | Potency ([1]; tumour line B) 20 µM
inactive: activity, negative = cell killing [1, 5] -4.69%

Cn1cc[nH]c1=S
inactive: activity, negative = cell killing [1, 6] 3.07% | activity, negative = cell killing [1, 7] -12.9% | activity, negative = cell killing [1, 8] -12.3% | activity, negative = cell killing [1, 9] -28.7% | Potency (astro)

O=C1Nc2ccc(Cl)cc2[C@@](C#CC2CC2)(C(F)(F)F)O1
active: Potency ([1]; tumour line A) 17.8 µM
inactive: activity, negative = cell killing [1, 2] -20.8% | activity, negative = cell killing [1, 5] -5.83%

Cc1ccc2nc(N)[nH]c(=O)c2c1Sc1ccncc1
active: Potency ([1]; tumour line A) 7.08 µM
inactive: activity, negative = cell killing [1, 3] -18.7% | activity, negative = cell killing [1, 5] -42.8%

O=c1cc[nH]c(=O)[nH]1
inactive: activity, negative = cell killing [1, 2] -1.25% | activity, negative = cell killing [1, 3] -13.5% | activity, negative = cell killing [1, 4] -25.6% | activity, negative = cell killing [1, 5] -13% | Potency (astro)

Nc1ncnc2c1ncn2[C@@H]1O[C@H](CO)[C@@H](O)[C@H]1O
inactive: activity, negative = cell killing [1, 2] 4.34% | activity, negative = cell killing [1, 3] 12.4% | activity, negative = cell killing [1, 4] -12.9% | activity, negative = cell killing [1, 5] -3.63% | Potency (astro)

CC1=C(/C=C/C(C)=C/C=C/C(C)=C/C(=O)O)C(C)(C)CCC1
inactive: activity, negative = cell killing [1, 2] -21.7% | activity, negative = cell killing [1, 3] -18.7% | activity, negative = cell killing [1, 5] -15.9%

C/C(=C(\CCOP(=O)(O)O)SC(=O)c1ccccc1)N(C=O)Cc1cnc(C)nc1N
inactive: activity, negative = cell killing [1, 6] -2.37% | activity, negative = cell killing [1, 7] 1.9% | activity, negative = cell killing [1, 8] -14.8% | activity, negative = cell killing [1, 9] -14% | Potency (astro)

N[C@@H](CSSC[C@H](N)C(=O)O)C(=O)O
inactive: activity, negative = cell killing [1, 2] 7.37% | activity, negative = cell killing [1, 3] 8.78% | activity, negative = cell killing [1, 4] 8.9% | activity, negative = cell killing [1, 5] -5.12% | Potency (astro)

C=CCn1c(=O)n([C@@H]2O[C@H](CO)[C@@H](O)[C@H]2O)c2nc(N)[nH]c(=O)c21
inactive: activity, negative = cell killing [1, 2] -4.36% | activity, negative = cell killing [1, 3] 2.91% | activity, negative = cell killing [1, 4] -17.2% | activity, negative = cell killing [1, 5] -7.78% | Potency (astro)

O=C(O)c1ccccc1-c1ccc(C(F)(F)F)cc1
inactive: activity, negative = cell killing [1, 2] -7.48% | activity, negative = cell killing [1, 3] -6.37% | activity, negative = cell killing [1, 4] -14.4% | activity, negative = cell killing [1, 5] 1.99% | Potency (astro)

Cc1ncc([N+](=O)[O-])n1CC(O)CCl (stereo not given)
inactive: activity, negative = cell killing [1, 6] -11.2% | activity, negative = cell killing [1, 7] -18% | activity, negative = cell killing [1, 8] -1.81% | activity, negative = cell killing [1, 9] -11.7% | Potency (astro)

COc1cc2[nH]c(=O)[nH]c(=O)c2cc1OC
inactive: activity, negative = cell killing [1, 6] -13.5% | activity, negative = cell killing [1, 7] -9.77% | activity, negative = cell killing [1, 8] 1.35% | activity, negative = cell killing [1, 9] -29.6% | Potency (astro)

CCCCCCCCCCCCCCCCCCOCC(O)CO (stereo not given)
inactive: activity, negative = cell killing [1, 2] 0.27% | activity, negative = cell killing [1, 3] 9.38% | activity, negative = cell killing [1, 4] -23.8% | activity, negative = cell killing [1, 5] 24.6% | Potency (astro)

O=C1N=C(O)CN1/N=C/c1ccc(-c2ccc([N+](=O)[O-])cc2)o1
inactive: activity, negative = cell killing [1, 2] -7.61% | activity, negative = cell killing [1, 3] 2.91% | activity, negative = cell killing [1, 4] -22.1% | activity, negative = cell killing [1, 5] -1.99% | Potency (astro)

NC(=O)NNc1ccccc1
inactive: activity, negative = cell killing [1, 2] -9.66% and -3.84% | activity, negative = cell killing [1, 3] -10.5% and 5.37% | activity, negative = cell killing [1, 4] -34.9% | activity, negative = cell killing [1, 5] -25.2% and -16.9% | Potency (astro)

C[C@@H]1CCN(C(=O)[C@H](CCCN=C(N)N)NS(=O)(=O)c2cccc3c2NC[C@H](C)C3)[C@@H](C(=O)O)C1
inactive: activity, negative = cell killing [1, 2] 7.31% | activity, negative = cell killing [1, 3] -6.42% | activity, negative = cell killing [1, 4] -6.41% | activity, negative = cell killing [1, 5] -2.45% | Potency (astro)

O=C(Oc1ccccc1C(=O)O)c1ccccc1O
inactive: activity, negative = cell killing [1, 2] -6.94% | activity, negative = cell killing [1, 3] -16.8% | activity, negative = cell killing [1, 4] -11.8% | activity, negative = cell killing [1, 5] 0.529% | Potency (astro)
